Values joined by “and” are separate entries in the source; they are usually repeats but may differ in a detail not shown here. Equal entries are not always repeated. Records with an inconclusive call do not appear. Where a call stands in place of a potency, no number is given. More than one record can exist for a structure, and the calls need not agree. Active and inactive are the calls of the source. The call rests on the fitted dose curve; in most records, active means well fitted curve in the direction sought with a large enough effect in the repeat runs; inconclusive means weak or mixed curves; inactive means no such curve, though single readings can be large; an effect the other way counts as inactive or inconclusive. Starred links: 1 amine or outer side, 2 acyl side, 3 side chain; linkers in the order of their positions; H or OH if unused. Positions of bridges follow the written chain, without caps; N, C: chain ends. Non-standard residues stand in square brackets, D forms with d. Residues, ends and D or L forms follow the SMILES beside them. Chains are numbered I, II in the order given. Actinocin(9to1) = Cc1c2oc3c(C)ccc(C(=O)[*:1])c3nc-2c(C(=O)[*:2])c(N)c1=O; NMeV = CN[C@H](C(=O)O)C(C)C; Sar = CNCC(=O)O
Potency means the concentration at half of the fitted maximal effect.

The nature of the first experiment: A CellTox Green Cytotoxicity Assay to monitor cytotoxicity in HEK293 cells - 8 hour (AID 1224884). Further: nearly all actives have a fitted effect of over 35% in size. The following applies: CellTox Green fluorescence; series mostly up to 76.8 µM. In outline:
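Each value comes from one timepoint of a single continuous run in which HEK293 cells with CellTox Green were exposed to compound for up to 40 h at 37 C, dye fluorescence rising with cell death.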
For `CC(C)(C)NCC(O)c1cc(O)cc(O)c1` (centres undefined), the Potency entry was “inactive”.
`Cc1c2oc3c(C)ccc(C(=O)N[C@@H]4C(=O)N[C@H](C(C)C)C(=O)N5CCC[C@H]5C(=O)N(C)CC(=O)N(C)[C@@H](C(C)C)C(=O)O[C@@H]4C)c3nc-2c(C(=O)N[C@@H]2C(=O)N[C@H](C(C)C)C(=O)N3CCC[C@H]3C(=O)N(C)CC(=O)N(C)[C@@H](C(C)C)C(=O)O[C@@H]2C)c(N)c1=O` (I: T[dV]P[Sar][NMeV] / II: T[dV]P[Sar][NMeV]; ester I:1-I:C, II:1-II:C; linker I:N-II:N via Actinocin(9to1)): the Potency result was “inactive”.
As for `C#CC(C)(CC)OC(=O)c1ccccc1C(=O)O` (centres undefined), the Potency result is “inactive”.
`CC(C)(C)NCC(O)COc1ccccc1OCC1CCCO1` (centres undefined): the Potency entry was “inactive”.
On the same count and under the same terms, under `COc1ccc(Cc2cnc(N)nc2N)cc1OC` stands “inactive”; under `C=CS(=O)(=O)O`, “inactive”.
On the same count and under the same terms, under `CC(=O)C1=C(C)[C@@H]2C[C@@]3(C1)[C@H](C)CC[C@H]3C2(C)C` stands “inactive”; under `O=S(=O)(O)c1ccc2nc(-c3ccccc3)[nH]c2c1`, “inactive”.
Same read-out and setting: then `Cc1scc2c1N(C(=O)CN1CCN(C)CC1)c1ccccc1NC2=O`, with “inactive”; and `COC(c1ccccc1)(c1ccccc1)[C@H](Oc1nc(C)cc(C)n1)C(=O)O`, with “inactive”; and `OCCN1CCNCC1`, with “inactive”.
Take `C1COC(NC(C2CC2)C2CC2)=N1`: the Potency result was “inactive”.
The same measure, in the same setting: under `Cc1cc(OCCOCC[N+](C)(C)Cc2ccccc2)ccc1C(C)(C)CC(C)(C)C` stands 23.9 µM (active); under `CC(=O)CC(=O)Nc1ccc2[nH]c(=O)[nH]c2c1`, “inactive”; under `CCN(CC)C(=O)Nc1ccc(OCC(O)CNC(C)(C)C)c(C(C)=O)c1` (centres undefined), “inactive”.
On the same count and under the same terms, under `CCCOC(=O)c1cc(O)c(O)c(O)c1` stands “inactive”.
On to `CN1C(=O)c2ccc([N+](=O)[O-])cc2C1=O`, for which the Potency entry was “inactive”.
Take `CC(C)(C)c1ccccc1`: the Potency result was “inactive”.
On to `Nc1nc2ccccc2[nH]1`, for which the Potency result was “inactive”.
Regarding `c1ccc2c(c1)CCCC2C1=NCCN1` (centres undefined), the Potency entry is “inactive”.
The same measure, in the same setting: then `O=C(Cl)c1cccc(C(=O)Cl)c1`, with “inactive”.
As for `CCc1cc(C(C)(C)C)c(O)c(C(C)(C)C)c1`, the Potency result was “inactive”.
The same measure, in the same setting: under `CC[C@@H](N)CO` stands “inactive”.
Still for that read-out and setting: under `Cc1ccc(-c2cc(C(F)(F)F)nn2-c2ccc(S(N)(=O)=O)cc2)cc1` stands “inactive”.
`CCCCCCCCCCCCCC[P+](CCCC)(CCCC)CCCC`: the Potency was 17.3 µM (active) and 21.9 µM (active).
The same measure, in the same setting: then `CCC(CO)(CO)COCC(CC)(CO)CO`, with “inactive”.
Same read-out and setting: under `Nc1cc(S(=O)(=O)O)cc2cc(S(=O)(=O)O)cc(O)c12` stands “inactive”; under `O=C(O)Cn1cnnn1`, “inactive”; under `Oc1ccc(Cl)cc1Cc1cc(Cl)ccc1O`, “inactive”.
The same measure, in the same setting: then `c1cnc2cc3c(cc2n1)C1CNCC3C1`, with “inactive”; and `C=C(C)C(=O)O`, with “inactive”; and `CCN(CC)CCOc1ccc(/C(=C(\Cl)c2ccccc2)c2ccccc2)cc1`, with 39.7 µM (active) and inactive.
Consider `NCCCCCC(=O)O`, for which the Potency entry was “inactive”.
For `CC(C)CCOC(=O)c1ccc(N(C)C)cc1`, the Potency result was “inactive”.
With `CCN(CC)c1ccc2c(C)cc(=O)oc2c1`, the Potency result was “inactive”.
`CCCNC(C)C(=O)Nc1ccccc1C` (centres undefined): the Potency entry was “inactive”.
The same measure, in the same setting: then `CCOC(=O)C(C)C(C)=O` (centres undefined), with “inactive”.

Another experiment is described as follows: qHTS RealTime-Glo MT Cell Viability Assay in HepG2 cells - 16 hour (AID 1224885). Further: nearly all actives have a fitted effect of over 50% in size. The settings on record: RealTime-Glo luminescence; series mostly up to 76.8 µM. In short, it runs like this:
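HepG2 suspension premixed with RealTime-Glo reagents is plated at 600 cells per well and left 5 h at 37 C/5% CO2. Compounds in DMSO then go in, and bioluminescence reflecting viable cell number is recorded over 40 h.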
A general note: Quantitative high-throughput screening tests each substance at several concentrations.
Take `CC(C)(C)NCC(O)c1cc(O)cc(O)c1` (centres undefined): the Potency entry was “inactive”.
Turning to `Cc1c2oc3c(C)ccc(C(=O)N[C@@H]4C(=O)N[C@H](C(C)C)C(=O)N5CCC[C@H]5C(=O)N(C)CC(=O)N(C)[C@@H](C(C)C)C(=O)O[C@@H]4C)c3nc-2c(C(=O)N[C@@H]2C(=O)N[C@H](C(C)C)C(=O)N3CCC[C@H]3C(=O)N(C)CC(=O)N(C)[C@@H](C(C)C)C(=O)O[C@@H]2C)c(N)c1=O` (I: T[dV]P[Sar][NMeV] / II: T[dV]P[Sar][NMeV]; ester I:1-I:C, II:1-II:C; linker I:N-II:N via Actinocin(9to1)), the Potency is 8.47 µM (active) and 9.52 µM (active).
The same measure, in the same setting: under `C#CC(C)(CC)OC(=O)c1ccccc1C(=O)O` (centres undefined) stands “inactive”.
Take `CC(C)(C)NCC(O)COc1ccccc1OCC1CCCO1` (centres undefined): the Potency entry is “inactive”.
As for `COc1ccc(Cc2cnc(N)nc2N)cc1OC`, the Potency result was “inactive”.
The same measure, in the same setting: under `C=CS(=O)(=O)O` stands “inactive”.
Regarding `CC(=O)C1=C(C)[C@@H]2C[C@@]3(C1)[C@H](C)CC[C@H]3C2(C)C`, the Potency entry is “inactive”.
Consider `O=S(=O)(O)c1ccc2nc(-c3ccccc3)[nH]c2c1`, for which the Potency result was “inactive”.
Turning to `Cc1scc2c1N(C(=O)CN1CCN(C)CC1)c1ccccc1NC2=O`, the Potency result is “inactive”.
On the same count and under the same terms, then `COC(c1ccccc1)(c1ccccc1)[C@H](Oc1nc(C)cc(C)n1)C(=O)O`, with “inactive”; and `OCCN1CCNCC1`, with “inactive”.
Same read-out and setting: under `C1COC(NC(C2CC2)C2CC2)=N1` stands “inactive”.
Same read-out and setting: then `Cc1cc(OCCOCC[N+](C)(C)Cc2ccccc2)ccc1C(C)(C)CC(C)(C)C`, with 17.3 µM (active) and 21.3 µM (active); and `CC(=O)CC(=O)Nc1ccc2[nH]c(=O)[nH]c2c1`, with “inactive”.
Take `CCN(CC)C(=O)Nc1ccc(OCC(O)CNC(C)(C)C)c(C(C)=O)c1` (centres undefined): the Potency entry was “inactive”.
As to `CCCOC(=O)c1cc(O)c(O)c(O)c1`, the Potency entry is “inactive”.
Still for that read-out and setting: under `CN1C(=O)c2ccc([N+](=O)[O-])cc2C1=O` stands “inactive”; under `CC(C)(C)c1ccccc1`, “inactive”; under `Nc1nc2ccccc2[nH]1`, “inactive”.
Same read-out and setting: then `c1ccc2c(c1)CCCC2C1=NCCN1` (centres undefined), with “inactive”.
With `O=C(Cl)c1cccc(C(=O)Cl)c1`, the Potency entry was “inactive”.
Take `CCc1cc(C(C)(C)C)c(O)c(C(C)(C)C)c1`: the Potency result is “inactive”.
Turning to `CC[C@@H](N)CO`, the Potency entry is “inactive”.
The same measure, in the same setting: then `Cc1ccc(-c2cc(C(F)(F)F)nn2-c2ccc(S(N)(=O)=O)cc2)cc1`, with 48.8 µM (active) and 43.6 µM (active) and inactive; and `CCCCCCCCCCCCCC[P+](CCCC)(CCCC)CCCC`, with 21.8 µM (active) and 15.5 µM (active); and `CCC(CO)(CO)COCC(CC)(CO)CO`, with “inactive”.
The same measure, in the same setting: under `Nc1cc(S(=O)(=O)O)cc2cc(S(=O)(=O)O)cc(O)c12` stands “inactive”; under `O=C(O)Cn1cnnn1`, “inactive”.
On the same count and under the same terms, under `Oc1ccc(Cl)cc1Cc1cc(Cl)ccc1O` stands “inactive”; under `c1cnc2cc3c(cc2n1)C1CNCC3C1`, “inactive”; under `C=C(C)C(=O)O`, “inactive”.
Consider `CCN(CC)CCOc1ccc(/C(=C(\Cl)c2ccccc2)c2ccccc2)cc1`, for which the Potency was 31.6 µM (active) and 23.9 µM (active).
The same measure, in the same setting: then `NCCCCCC(=O)O`, with “inactive”; and `CC(C)CCOC(=O)c1ccc(N(C)C)cc1`, with “inactive”.
Still for that read-out and setting: under `CCN(CC)c1ccc2c(C)cc(=O)oc2c1` stands “inactive”.
Same read-out and setting: then `CCCNC(C)C(=O)Nc1ccccc1C` (centres undefined), with “inactive”.
For the molecule `CCOC(=O)C(C)C(C)=O` (centres undefined), the Potency entry is “inactive”.

Values taken from PubChem BioAssay (Tox21).
